Measurements reported in article PMC4552634, “A New Set of Chemical Starting Points with Plasmodium falciparum Transmission-Blocking Potential for Antimalarial Drug Discovery” (PLoS ONE, 2015).
Screen size: about 13,000 compounds; about 3,200 (25%) showed an effect of 50% or more. The list shows a part of the results.

System: P. falciparum stage V gametocytes
Set-up: BacTiter-Glo ATP luminescence viability of purified stage V gametocytes in 384-well plates, per cent inhibition versus DMSO
Conditions: 48 h, 5 µM; inhibitor

| SMILES | % Inhibition |
| --- | --- |
| CCc1cc(COc2ccc(CNCCC(C)C)cc2I)c(OCc2ccccc2)c(COc2ccc(CNCCC(C)C)cc2I)c1 [TCMDC-137255] | 104.7% |
| Cc1ccc(CN2CCN(CC(O)COc3ccc4c(c3)CCC4)CC2)cc1 (stereo not shown) [TCMDC-141429] | -18.62% |
| CN(CCc1ccccn1)Cc1ccc(-c2ccc(-c3nc4ccccc4[nH]3)s2)cc1 [TCMDC-136766] | 58.81% |
| COc1ccc(C2CCN(CCCCNC(=O)c3ccc(NC(=O)c4ccc(Cl)cc4)cc3)CC2)c(OC)c1 [TCMDC-138254] | 47.57% |
| CS(=O)(=O)c1cccc(-c2cnc3[nH]cc(-c4cccc(CCN)c4)c3c2)c1 [TCMDC-136307] | 108.4% |
| CCCCCCCCCn1c(NCc2cc(Cl)ccc2O)nc2ccccc21 [TCMDC-123817] | -10.34% |
| O=C(Nc1ccccc1-c1ccccc1)C1CCCN1C(=O)Nc1ccc(Cl)cc1 (stereo not shown) [TCMDC-123648] | 32.25% |
| Cc1cc(N[C@@H](Cc2ccccc2)C(=O)Nc2ccccc2)nc(NCCc2ccccc2)n1 [TCMDC-134777] | 63.66% |
| CN(Cc1ccccc1)C(=O)c1nn(CCCN2CCC(N3CCCC3)CC2)cc1-c1ccc(Cl)c(Cl)c1 [TCMDC-141730] | 45.58% |
| CC(C)(C)OC(=O)NCC(=O)N(Cc1ccccc1)Cc1ccccc1 [TCMDC-131954] | 1.715% |
| N#Cc1ccc2[nH]cc(C(=O)CCCCCN(Cc3ccccc3)Cc3ccccc3)c2c1 [TCMDC-131257] | 33.92% |
| COc1ccc2nccc([C@@H](O)CN3CCC(NC(=O)c4cc5c(F)cc(F)cc5[nH]4)CC3)c2n1 [TCMDC-134945] | -17.57% |
| CC(C)(C)OC(=O)NCCc1cccc(-c2c[nH]c3ncc(-c4cccc(NS(C)(=O)=O)c4)cc23)c1 [TCMDC-136294] | 27.56% |
| Cc1cc(N[C@@H](CC(C)C)C(=O)NCCc2ccccc2)nc(NCCc2ccc(F)cc2)n1 [TCMDC-134796] | 48.22% |
| O=C(N1CCN(c2ccc(C(F)(F)F)cc2[N+](=O)[O-])CC1)C(Cl)(Cl)Cl [TCMDC-124371] | -2.22% |
| C=C(C)Cn1cc(C2CCN(CCN3CCC(CNC(=O)c4ccc(-c5ccc(C#N)cc5)cc4)CC3)CC2)c2ccccc21 [TCMDC-138854] | 103.5% |
| Cn1c(=N)cc(-c2cccc(I)c2)c2c(=O)[nH]c(N)nc21 [TCMDC-137835] | 7.838% |
| COc1ccc2nccc([C@@H](O)CN3CCC(NC(=O)/C=C/c4ccc5[nH]c(=O)ccc5c4)CC3)c2c1 [TCMDC-141032] | -20.87% |
| Clc1cc(Cl)c2cc(CNCCCNc3ccc4ccccc4n3)[nH]c2c1 [TCMDC-140495] | 95.02% |
| CN(C)CCCOC(=O)c1cc2cc(-c3ccccc3)ccc2n1S(=O)(=O)Cc1ccccc1 [TCMDC-139121] | 46.9% |
| O=C(NCc1ccc(C(=O)N2CCC(N3CCCCC3)CC2)cc1)c1cc(-c2cccc(C(F)(F)F)c2)ccc1O [TCMDC-139090] | -1.594% |
| CC[C@H]1CN2CC[C@H]1C[C@H]2[C@H](O)c1ccnc2ccc(OC)cc12 [TCMDC-123485] | -3.295% |
| COc1ccc(Nc2nccc(NCC(O)c3ccc(C(F)(F)F)cc3)n2)cc1 (stereo not shown) [TCMDC-136595] | -79.42% |
| Cc1nnsc1C(=O)Nc1cccc(-c2ccc(-c3nc4ccc(C(F)(F)F)cc4[nH]3)cc2)c1 [TCMDC-137088] | 70.24% |
| OC(CNCc1ccccc1OCc1ccccc1)c1cccc(I)c1 (stereo not drawn) [TCMDC-140522] | 41.43% |

| SMILES | % Inhibition |
| --- | --- |
| CC(CN1CCN(C)CC1)C(=O)Nc1cccc(-c2ccc(-c3nc4ccccc4[nH]3)s2)c1 (stereo not shown) [TCMDC-137142] | -55.57% |
| c1ccc(CN2CCC(NCc3cccc(-c4cncc5ccccc45)c3)CC2)cc1 [TCMDC-134152] | 18.28% |
| COc1ccc2nccc([C@@H](O)CN3CCC(NC(=O)c4ccc5cc[nH]c5c4)CC3)c2c1 [TCMDC-140743] | -6.563% |
| NC(N)=NN=C1C=Cc2cccc3cccc1c23 [TCMDC-137662] | -87.82% |
| COc1cc2nc(Cl)nc(Nc3ccncc3)c2cc1OC [TCMDC-123606] | 31.62% |
| Nc1c(Cl)cc(C(O)CNCCCCCOCCc2ccccc2)cc1C(F)(F)F (stereo not drawn) [TCMDC-132081] | 12.69% |
| Cc1cc(NC(=O)N=C(N)N)ccc1Cl [TCMDC-137470] | 23.53% |
| O=C(Cc1cnc[nH]1)Nc1cccc(-c2ccc(-c3nc4ccc(C(F)(F)F)cc4[nH]3)cc2)c1 [TCMDC-136952] | -24.24% |
| O=S(=O)(NCCN1CCCC1)c1ccc(-c2cccc(CNC3Cc4ccccc4C3)c2)cc1F [TCMDC-132221] | 86.87% |
| CCC(CN1C(=O)C(c2ccccc2)(c2ccccc2)N=C1N)c1ccccc1 (stereo not shown) [TCMDC-136879] | 66.04% |
| CC1(C)N=C(N)N=C(N)N1OCc1cccc(Cl)c1Cl [TCMDC-131612] | 37.87% |
| CCCOc1ccc(CCNCCCCNCCc2ccc(OCCC)c3ccccc23)c2ccccc12 [TCMDC-137952] | 124.7% |
| Nc1ncc(-c2ccsc2)c2ccc(-c3ccc4cn[nH]c4c3)cc12 [TCMDC-135299] | 100.9% |
| Cc1ccc2[nH]c(-c3ccccc3N)cc2c1 [TCMDC-131289] | -61.86% |
| COc1ccc(C(=O)Nc2cc(Cl)c3c(c2)C2CCCN2CC3)cc1C(F)(F)F (stereo not shown) [TCMDC-139417] | -51.32% |
| CCOc1cc(C(=O)Nc2ccc3nc(N4CCN(C)CC4)cc(C)c3c2)cc(OCC)c1OCC [TCMDC-123589] | -11.34% |
| Cc1ccc2nc(C)n(C3CCN(C(=O)C4(c5ccccc5)CC4)CC3)c2c1 [TCMDC-124796] | 44.07% |
| FC(F)(F)c1ccc2[nH]c(-c3ccc(-c4ccc(CNCC5CCCO5)cc4)s3)nc2c1.O=C(O)C(F)(F)F (stereo not drawn) [TCMDC-133092] | -19.94% |
| COc1ccc(CNCc2ccc(F)cc2)cc1-c1ccc(S(=O)(=O)NCCN2CCCC2)cc1 [TCMDC-132294] | 108.8% |
| Cc1cc(OCCCN2CCC(NS(=O)(=O)c3cc(Br)c(Cl)s3)CC2)c2ccccc2n1 [TCMDC-136280] | -17.93% |
| Cc1ccccc1C1CCN(C2CCC(NC(=O)c3ccc(-c4cccs4)s3)CC2)CC1 (stereo not shown) [TCMDC-134105] | -3.744% |
| O=C(Nc1cccc(-c2nn3ccccc3c2-c2ccnc(Nc3ccccc3)n2)c1)c1cc(F)ccc1F [TCMDC-135823] | -54.26% |
| CCN(CC)c1nc(-c2ccccc2)cc(-c2ccccc2)c1C#N [TCMDC-125830] | -26.16% |
| CC1CC(NCCCNc2cc(=O)c3ccccc3[nH]2)c2cc(Cl)c(Cl)c(Cl)c21 (stereo not drawn) [TCMDC-139479] | 22.71% |
| COc1c(I)cc(Cc2cnc(N)nc2N)cc1I [TCMDC-138050] | -8.492% |

| SMILES | % Inhibition |
| --- | --- |
| COc1ccc(C2C(C(=O)Nc3ccc4c(c3)OCO4)c3cc(OC)c(OC)cc3C(=O)N2C)cc1 (stereo not drawn) [TCMDC-123593] | 37.81% |
| CCNc1cc(C(=O)N[C@@H](Cc2ccccc2)[C@H](O)CN[C@H](C)c2ccccc2)cc(N2CCCC2=O)c1 [TCMDC-138822] | 64.41% |
| CC(C)CN1CCCN(Cc2cccc(NC(=O)c3cc4ccccc4s3)c2)CC1 [TCMDC-141869] | -90.88% |
| COc1ccc(N2CCN(CCCNC(=O)c3ccc(NC(=O)c4cc(Cl)cc(Cl)c4)cc3)CC2)c(OC)c1 [TCMDC-138244] | -9.881% |
| COc1cccc(NC(=O)c2cc([N+](=O)[O-])ccc2NC(=O)CN2CCc3ccccc3C2)c1 [TCMDC-123678] | 69.57% |
| Cc1nn(C)c(C)c1CN(Cc1nc(-c2cccc(Oc3ccccc3)c2)oc1C)C1CC1 [TCMDC-124629] | 8.903% |
| COC(=O)c1ccccc1N1CCN(CCCCNC(=O)c2ccc(NC(=O)c3cc(Cl)cc(Cl)c3)cc2)CC1 [TCMDC-138235] | 7.414% |
| CC(C)(C)c1ccc(OCCCON2C(N)=NC(N)=NC2(C)C)c(C(C)(C)C)c1 [TCMDC-131308] | 56.27% |
| COc1cc(Nc2ccc3cc(S(=O)(=O)N4CCCCC4C)ccc3n2)cc(OC)c1OC (stereo not drawn) [TCMDC-125163] | -47.67% |
| COc1ccc(Cc2c(N)nc3nc(N)nc(N)c3c2C)cc1 [TCMDC-138061] | 18.63% |
| O=C(/C=C/c1ccccc1O)NCCCCCN1CCC(c2c[nH]c3ccccc23)CC1 [TCMDC-139697] | 92.48% |
| CCN(CC)C(=NC(=N)NCc1ccc(Cl)cc1)NCCCCCCNC(=NC(=N)NCc1ccc(Cl)cc1)N(CC)CC [TCMDC-131817] | 120% |
| Cc1cc(F)ccc1[C@H]1C[C@H](N2CCOCC2)CCN1C(=O)N(C)[C@@H](C)c1cc(C(F)(F)F)cc(C(F)(F)F)c1 [TCMDC-138838] | 17.17% |
| CO/C(=C\C=C\c1cc2cc(Cl)c(Cl)cc2[nH]1)C(=O)NCCCN(C)CCN(C)c1ccccc1 [TCMDC-139497] | -12.25% |
| N#Cc1ccc(NC(=NC2CCCc3ccccc32)Nc2ccc(-c3ccccc3)cc2)c(O)c1 (stereo not shown) [TCMDC-140207] | -97.78% |
| CCN(CC)CCn1c(=N)n(CC(=O)c2ccc(-c3ccccc3)cc2)c2ccccc21 [TCMDC-124026] | 67.24% |
| Nc1nc(N)c2cc(CNc3ccc(Cl)c(Cl)c3)ccc2n1 [TCMDC-141974] | -49.67% |
| COc1ccc(NS(=O)(=O)c2ccc(C(=O)Nc3ccc(C(F)(F)F)cc3)cc2)cc1N1CCN(CC2CC2)CC1 [TCMDC-141778] | -16.52% |
| Cc1cccc2[nH]c(-c3ccc(-c4cccc(CNCCN(C)C)c4)cc3)nc12 [TCMDC-132682] | 17.36% |
| OC(COCc1ccc(-c2ccccc2)cc1)CN1CCCCC1 (stereo not shown) [TCMDC-132069] | -30.91% |
| CC[C@H](C)CNC(=O)c1ccnc(-c2ccc(CNC3Cc4ccccc4C3)cc2)c1 [TCMDC-134253] | 2.834% |
| CCCc1cc(C)ccc1OCCCON1C(N)=NC(N)=NC1(C)C [TCMDC-131320] | 40.89% |
| COc1cc(NC(=O)c2sc(-c3ccc(Cl)cc3)cc2Cl)ccc1OCCN1CCCC1 [TCMDC-135556] | -58.99% |
